Measurements reported in PubChem BioAssay (NCI).
About 83,000 compounds went through this panel and 20% of them were active in at least one assay; those are over-represented in the sample as a whole.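 Plates (96-well) were seeded with cells, treated with compound at one concentration, and incubated for 48 hours before percent growth was determined.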 The source made the active and inactive calls. The calls were made as follows: active = growth percent below 10; inactive = the rest.

Key:
Assay in all cases: NCI-60 one-dose screen, 48 h (100 = growth as untreated, 0 = no growth, -100 = all killed)
Conditions in all cases: 10 µM unless noted
DU-145 prostate = test system: DU-145 prostate
MALME-3M melanoma = test system: MALME-3M melanoma
MDA-MB-231 breast = test system: MDA-MB-231 breast
SF-268 CNS = test system: SF-268 CNS
SF-295 CNS = test system: SF-295 CNS
SF-539 CNS = test system: SF-539 CNS
UACC-257 melanoma = test system: UACC-257 melanoma
M14 melanoma = test system: M14 melanoma
HCT-15 colon = test system: HCT-15 colon
HT29 colon = test system: HT29 colon
SNB-75 CNS = test system: SNB-75 CNS
SNB-19 CNS = test system: SNB-19 CNS
U251 CNS = test system: U251 CNS
PC-3 prostate = test system: PC-3 prostate
SK-MEL-5 melanoma = test system: SK-MEL-5 melanoma
UACC-62 melanoma = test system: UACC-62 melanoma
LOX IMVI melanoma = test system: LOX IMVI melanoma
SK-MEL-28 melanoma = test system: SK-MEL-28 melanoma
RXF 393 renal = test system: RXF 393 renal
K-562 leukemia = test system: K-562 leukemia

Measured: growth

O=C(Nc1ccccc1)Oc1ccccc1-c1ccccc1
inactive: DU-145 prostate 105% | MALME-3M melanoma 95% | MDA-MB-231 breast 109% | SF-268 CNS 96.2% | SF-295 CNS 97.4% | SF-539 CNS 105% | UACC-257 melanoma 80.8% | M14 melanoma 85.2% | HCT-15 colon 102% | HT29 colon 96.5% | SNB-75 CNS 75.5% | SNB-19 CNS 99.5% | U251 CNS 95.2% | PC-3 prostate 80.4% | SK-MEL-5 melanoma 97.9% | UACC-62 melanoma 93.2% | LOX IMVI melanoma 95.2% | SK-MEL-28 melanoma 107%

Cc1ccc(C(c2c(O)c3cc(Br)ccc3[nH]c2=O)c2c(O)c3cc(Br)ccc3[nH]c2=O)cc1
inactive: DU-145 prostate 102% | MALME-3M melanoma 91% | MDA-MB-231 breast 70.5% | SF-268 CNS 87.1% | SF-295 CNS 75.6% | SF-539 CNS 91.2% | UACC-257 melanoma 98.3% | M14 melanoma 93.3% | HCT-15 colon 79.1% | HT29 colon 97.5% | SNB-75 CNS 83.7% | SNB-19 CNS 93% | U251 CNS 83.7% | PC-3 prostate 75.5% | SK-MEL-5 melanoma 73.3% | UACC-62 melanoma 63.2% | LOX IMVI melanoma 84.1% | SK-MEL-28 melanoma 89.6%

CC(=O)OCCCCCNc1ccccc1
inactive: DU-145 prostate 106% | MALME-3M melanoma 103% | MDA-MB-231 breast 98% | RXF 393 renal 123% | SF-268 CNS 99.4% | SF-295 CNS 110% | SF-539 CNS 94.2% | UACC-257 melanoma 110% | M14 melanoma 113% | HCT-15 colon 107% | HT29 colon 99.2% | SNB-75 CNS 103% | SNB-19 CNS 107% | U251 CNS 100% | PC-3 prostate 100% | SK-MEL-5 melanoma 106% | UACC-62 melanoma 106% | LOX IMVI melanoma 100% | SK-MEL-28 melanoma 106%

COc1ccc(-c2ncc(-c3ccccc3)[nH]2)cc1OC
inactive: DU-145 prostate 131% | K-562 leukemia 93.9% | MALME-3M melanoma 260% | MDA-MB-231 breast 107% | SF-268 CNS 103% | SF-295 CNS 88.6% | SF-539 CNS 100% | UACC-257 melanoma 10.5% | HCT-15 colon 104% | HT29 colon 113% | SNB-75 CNS 108% | SNB-19 CNS 104% | U251 CNS 113% | PC-3 prostate 112% | SK-MEL-5 melanoma 106% | UACC-62 melanoma 95.3% | LOX IMVI melanoma 116% | SK-MEL-28 melanoma 105%

O=C(N/N=C/c1cccc(O)c1)c1ccccc1Nc1cccc(C(F)(F)F)c1
inactive: DU-145 prostate 88.7% | MALME-3M melanoma 76.3% | MDA-MB-231 breast 73.8% | SF-268 CNS 69.5% | SF-295 CNS 52.2% | SF-539 CNS 103% | UACC-257 melanoma 64.9% | M14 melanoma 58.8% | HCT-15 colon 72.2% | HT29 colon 106% | SNB-75 CNS 79.7% | SNB-19 CNS 88.1% | U251 CNS 82.4% | PC-3 prostate 81.9% | SK-MEL-5 melanoma 82.5% | UACC-62 melanoma 80.7% | LOX IMVI melanoma 66.7% | SK-MEL-28 melanoma 96.6%

Cn1c2c(Cl)c(Cl)ccc2c2cc(N)[nH]c(=O)c21
inactive: DU-145 prostate 84.2% | MALME-3M melanoma 102% | MDA-MB-231 breast 68.5% | SF-268 CNS 80.9% | SF-295 CNS 53.7% | SF-539 CNS 82.8% | UACC-257 melanoma 97.9% | M14 melanoma 97.8% | HCT-15 colon 97.1% | HT29 colon 92.8% | SNB-75 CNS 77.7% | SNB-19 CNS 98.4% | U251 CNS 93.8% | PC-3 prostate 64.6% | SK-MEL-5 melanoma 81.7% | UACC-62 melanoma 87.2% | LOX IMVI melanoma 76.1% | SK-MEL-28 melanoma 103%

COc1cc2nnn3c4ncccc4c(N=O)c3c2cc1OC
inactive: DU-145 prostate 102% | MALME-3M melanoma 91.2% | MDA-MB-231 breast 78.6% | SF-268 CNS 30.3% | SF-295 CNS 111% | SF-539 CNS 98.6% | UACC-257 melanoma 76.1% | M14 melanoma 104% | HCT-15 colon 83.4% | HT29 colon 57.5% | SNB-75 CNS 79.8% | SNB-19 CNS 102% | U251 CNS 45.1% | PC-3 prostate 74.8% | SK-MEL-5 melanoma 113% | UACC-62 melanoma 86.3% | LOX IMVI melanoma 58.9% | SK-MEL-28 melanoma 81.4%

CCOC(=O)Oc1c(OC)cc(C(=O)O[C@@H]2C[C@@H]3CN4CCc5c([nH]c6cc(OC)ccc56)[C@H]4C[C@@H]3[C@H](C(=O)OC)[C@H]2OC)cc1OC
inactive: DU-145 prostate 81.5% | MALME-3M melanoma 58.9% | MDA-MB-231 breast 43.2% | RXF 393 renal 89.8% | SF-268 CNS 75.2% | SF-295 CNS 74.3% | SF-539 CNS 79.9% | UACC-257 melanoma 94% | M14 melanoma 72.1% | HCT-15 colon 44.1% | HT29 colon 36.7% | SNB-75 CNS 91.1% | SNB-19 CNS 75.5% | U251 CNS 49.4% | PC-3 prostate 35% | SK-MEL-5 melanoma 86.1% | UACC-62 melanoma 87.8% | LOX IMVI melanoma 14.4% | SK-MEL-28 melanoma 83.2%

O=c1[nH]c2c(s1)CCCC2CN1CCCCC1 (stereo unspecified)
inactive: DU-145 prostate 109% | MALME-3M melanoma 107% | MDA-MB-231 breast 133% | SF-268 CNS 98.7% | SF-295 CNS 104% | SF-539 CNS 105% | UACC-257 melanoma 92% | HCT-15 colon 107% | HT29 colon 95.2% | SNB-75 CNS 83.8% | SNB-19 CNS 110% | U251 CNS 102% | PC-3 prostate 91.9% | SK-MEL-5 melanoma 99.8% | UACC-62 melanoma 113% | LOX IMVI melanoma 95.5% | SK-MEL-28 melanoma 99.3%

CCOC(=O)c1c(SC)nn(-c2cc(=O)[nH]c3ccc(Br)cc23)c1N
inactive: DU-145 prostate 94.6% | MALME-3M melanoma 105% | MDA-MB-231 breast 110% | SF-268 CNS 90.7% | SF-295 CNS 107% | SF-539 CNS 102% | UACC-257 melanoma 112% | M14 melanoma 109% | HCT-15 colon 106% | HT29 colon 107% | SNB-75 CNS 94% | SNB-19 CNS 101% | U251 CNS 94.1% | PC-3 prostate 94.2% | SK-MEL-5 melanoma 101% | UACC-62 melanoma 102% | LOX IMVI melanoma 90.1% | SK-MEL-28 melanoma 117%

Cc1cc2nc(-c3ccccc3)c(-c3ccccc3)nc2cc1C
inactive: DU-145 prostate 112% | MALME-3M melanoma 113% | MDA-MB-231 breast 94.5% | RXF 393 renal 111% | SF-268 CNS 116% | SF-295 CNS 90% | SF-539 CNS 109% | UACC-257 melanoma 117% | M14 melanoma 113% | HCT-15 colon 98.1% | HT29 colon 116% | SNB-75 CNS 114% | SNB-19 CNS 104% | U251 CNS 105% | PC-3 prostate 106% | SK-MEL-5 melanoma 92.4% | UACC-62 melanoma 85.5% | LOX IMVI melanoma 100% | SK-MEL-28 melanoma 105%

COc1ccc(-c2c[nH]c(C(=O)O)c2-c2cc(OC)c3c(c2OC)OCO3)cc1
inactive: DU-145 prostate 112% | K-562 leukemia 108% | MALME-3M melanoma 96.1% | MDA-MB-231 breast 105% | SF-268 CNS 99.7% | SF-295 CNS 103% | SF-539 CNS 97.4% | UACC-257 melanoma 98.7% | HCT-15 colon 103% | HT29 colon 110% | SNB-75 CNS 91.6% | SNB-19 CNS 101% | U251 CNS 104% | PC-3 prostate 103% | UACC-62 melanoma 95.4% | LOX IMVI melanoma 95.4% | SK-MEL-28 melanoma 104%

CC1=CC[C@@H]2CC[C@]3(C)[C@H](CC[C@@H]4[C@@]5(C)CCCNC(C)(C)[C@@H]5CC[C@]43C)[C@H]2[C@@H]1C
active: DU-145 prostate -7.26% | MALME-3M melanoma 3.21% | MDA-MB-231 breast -7.94% | SF-295 CNS -35.2% | HCT-15 colon -57.8% | HT29 colon -55.2% | U251 CNS -90.8% | LOX IMVI melanoma -100%
inactive: SF-268 CNS 40.2% | SF-539 CNS 77.5% | UACC-257 melanoma 76.7% | M14 melanoma 15.5% | SNB-75 CNS 76.5% | SNB-19 CNS 18.1% | PC-3 prostate 27.7% | SK-MEL-5 melanoma 89.9% | UACC-62 melanoma 92.4% | SK-MEL-28 melanoma 63.7%

O=C1OC(=O)C2C1CC=CC2c1ccccc1 (stereo unspecified)
inactive: DU-145 prostate 94% | MALME-3M melanoma 78.8% | MDA-MB-231 breast 93.7% | RXF 393 renal 102% | SF-268 CNS 91.1% | SF-295 CNS 95.8% | SF-539 CNS 88.3% | UACC-257 melanoma 107% | M14 melanoma 97.4% | HT29 colon 86.3% | SNB-75 CNS 83.7% | SNB-19 CNS 93.7% | U251 CNS 87.8% | PC-3 prostate 73.1% | SK-MEL-5 melanoma 98.6% | UACC-62 melanoma 94.4% | LOX IMVI melanoma 71.7%

C=C(C)[C@@H]1CC[C@]2(C(=O)NCCCN(CCC#N)CCC#N)CC[C@]3(C)[C@H](CC[C@@H]4[C@@]5(C)CCC(=O)C(C)(C)[C@@H]5CC[C@]43C)[C@@H]12
inactive: DU-145 prostate 105% | MALME-3M melanoma 105% | MDA-MB-231 breast 103% | SF-268 CNS 94.6% | SF-295 CNS 99.8% | SF-539 CNS 94.2% | UACC-257 melanoma 91.4% | M14 melanoma 99% | HCT-15 colon 101% | HT29 colon 99.1% | SNB-75 CNS 92% | SNB-19 CNS 98.9% | PC-3 prostate 94.4% | SK-MEL-5 melanoma 102% | UACC-62 melanoma 99.6% | LOX IMVI melanoma 101% | SK-MEL-28 melanoma 107%

Cc1ccc(/C=C/C(=O)c2ccc(N)cc2)c(C)c1
inactive: DU-145 prostate 78.3% | MDA-MB-231 breast 56.8% | SF-268 CNS 36.6% | SF-295 CNS 95.5% | SF-539 CNS 91% | UACC-257 melanoma 108% | M14 melanoma 50.6% | HCT-15 colon 18.6% | HT29 colon 60.9% | SNB-75 CNS 97.8% | SNB-19 CNS 85.7% | U251 CNS 54.1% | PC-3 prostate 91.6% | SK-MEL-5 melanoma 96% | SK-MEL-28 melanoma 105%
active: MALME-3M melanoma -75.6% | LOX IMVI melanoma -91.5%
